Test results: PubChem BioAssay (NCATS)
Records with an inconclusive call do not appear. A number with no mark means an inactive call. Calls of active or inactive are those of the source. Unless noted, calls come from the whole dose curve; as a rule, active = well fitted curve in either direction with a large enough effect (not every such curve was filed as active); inconclusive = small, poorly fitted or top-dose-only effect, or another doubt; inactive = flat fitted curve, though single readings scatter.

Target: Cytochrome P450 1A2 (Homo sapiens) (UniProt P05177)
Sequence (P05177 whole entry, looked up): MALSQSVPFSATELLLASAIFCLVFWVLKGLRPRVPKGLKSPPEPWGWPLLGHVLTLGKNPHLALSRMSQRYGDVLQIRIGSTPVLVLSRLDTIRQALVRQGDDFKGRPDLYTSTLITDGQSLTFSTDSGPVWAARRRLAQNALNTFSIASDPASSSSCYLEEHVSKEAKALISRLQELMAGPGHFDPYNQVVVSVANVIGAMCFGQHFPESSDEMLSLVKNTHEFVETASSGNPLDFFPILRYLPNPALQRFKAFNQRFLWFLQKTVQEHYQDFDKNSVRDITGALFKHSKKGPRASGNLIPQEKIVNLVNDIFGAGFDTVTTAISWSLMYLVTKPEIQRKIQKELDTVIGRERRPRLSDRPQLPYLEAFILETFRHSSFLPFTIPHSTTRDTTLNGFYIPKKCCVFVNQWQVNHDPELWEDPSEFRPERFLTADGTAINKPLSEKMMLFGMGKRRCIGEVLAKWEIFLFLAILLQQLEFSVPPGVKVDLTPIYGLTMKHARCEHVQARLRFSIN
Test: p450-cyp1a2 (AID 410; calls by dose curve; note: potency is the fitted concentration of half-maximal effect;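 for activity change, negative = inhibition: -100% = full effect of reference inhibitor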)
Conditions: recombinant CYP1A2, luciferin-ME demethylation, luminescence; series mostly up to 11.4 µM; activity change, negative = inhibition: at the top concentration
Procedure, shortened: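 20nM CYP1A2, 100uM Luciferin-ME (=Km), 100mM KPO4; cpd 10 min RT; +NADPH regen, 60 min RT; stop/detect 20 min; luminescence. Normalized to furafylline 57 uM = full inhibition.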

SMILES	Potency	activity change, negative = inhibition
CCC(=O)OCN1C(=O)C=CC1=O	3.16 µM (active)	–
CN(C)CCCN1c2ccccc2Sc2cnccc21	0.501 µM (active)	–
Oc1ccc(Cn2c(-c3ccc(O)cc3)nc3ccccc32)cc1	–	-5.5%
O=C(O)CCc1c2ccc(=O)c(O)c-2oc2c(O)c(O)ccc12	–	-4% [at 2.29 µM]
N#[N+]c1ccc(Nc2ccccc2)cc1	–	-12.6%
O=c1c[n+](CCCC[n+]2cc(=O)o[nH]2)[nH]o1	–	2.3%
O=c1c2ccccc2sc2c(CO)ccc(NCCN3CCCCC3)c12	1.58 µM (active)	–
c1ccc(NCCSc2nc3ccccc3s2)cc1	0.501 µM (active)	–
Cc1cc(SCC(=O)c2ccc(Br)cc2)cc(C)[o+]1	3.98 µM (active)	–
c1ccc([C@H](c2cccc3c2ccc2ccccc23)[C@H](c2ccccc2)c2cccc3c2ccc2ccccc23)cc1	–	-9.4%
O=C(O)[C@@H](O)[C@@H](O)[C@@H](O)[C@@H](O)c1nc2ccccc2s1	3.98 µM (active)	–
CC(C)NC[C@@H](O)c1ccc(O)c2ncccc12	–	-12.1% [at 2.29 µM]
NCCSc1nc2ccccc2s1	0.316 µM (active)	–
O=C(O)c1ccccc1-c1ccccc1C(=O)Nc1ccc2c(c1)Cc1cc(F)ccc1-2	3.98 µM (active)	–
N/C(=N\O)c1cn([C@@H]2O[C@@H](CO)[C@H](O)[C@@H]2O)c2ncnc(NO)c12	–	-18.7% [at 2.29 µM]
Cn1cnc([N+](=O)[O-])c1SCC(=O)O	–	-9.7%
ON(CCc1ccncc1)Cc1ccccc1	1 µM (active)	–
Cc1cccc(C)c1NC(=O)Nc1ccc(S(N)(=O)=O)cc1	–	-10.8% [at 2.29 µM]
COc1cc(C2SCCCCCCCCCCSC(c3ccc(O)c(OC)c3)SCCCCCCCCCCS2)ccc1O (stereo not given)	–	-6.9% [at 2.29 µM]
COc1cc(-c2[o+]c3cc(O)cc(O)c3cc2O)cc(O)c1O	–	-19.9% [at 2.29 µM]

SMILES	Potency	activity change, negative = inhibition
CO[C@@H]1/C=C\O[C@]2(C)Oc3c(C)c(O)c4c(O)c(cc(O)c4c3C2=O)NC(=O)/C(C)=C\C=C/[C@H](C)[C@@H](O)[C@H](C)[C@H](O)[C@H](C)[C@H](OC(C)=O)[C@@H]1C	–	-10%
C/C(C[n+]1ccccc1)=N\N=C(N)N	–	-9.7%
C[N+](C)(C)c1ncnc2c1ncn2[C@@H]1CCCCO1	–	2.3% [at 2.29 µM]
O=C(O)CSc1nc2ccccc2[nH]1	–	-19.8%
Cc1nc2cnc(N3CCNCC3)nc2n(-c2ccccc2)c1=O	10 µM (active)	–
N[C@@](CCc1ccccc1)(C(=O)O)c1ccccc1	–	-9.6%
COCCn1c(=O)c(-c2ccccc2)nc2cnc(Nc3ccccc3)nc21	5.01 µM (active)	–
CC(=O)N[C@@H]1CONC1=O	–	-16.9%
O=C(O)CSc1ccn(Cc2ccccc2)c1	–	-14.3%
COc1ccccc1CCn1c(=O)c(-c2ccc(F)cc2)nc2cncnc21	1 µM (active)	–
CC(C)(N)CO[C@H]1C[C@H]2CC[C@@]1(C)C2(C)C	–	-8.3%
CC(C)(C)c1ccc(NS(=O)(=O)c2ccc(N)cc2)cc1	3.16 µM (active)	–
O=C(O)c1nnsc1-c1csnn1	–	-3.7%
COCCn1c(=O)c(-c2ccc(OC)cc2)nc2cnc(OC)nc21	3.16 µM (active)	–
NC(N)=NC(N)=Nc1ccc(S(N)(=O)=O)cc1	–	-9.8%
c1c[nH]c(CN2CCOCC2)n1	–	6.4%
CC(C)CSC[C@@H]1O[C@H](n2cnc3c(N)nccc32)[C@H](O)[C@@H]1O	–	3.4%
C[C@@]12CCC(=O)C=C1CC[C@H]1[C@@H]2[C@@H](O)C[C@]2(C)[C@@H]1CC[C@@]2(O)C(=O)CO	–	-23.6%
CCNc1ncc2nc(C)c(=O)n(Cc3cccc(OC)c3)c2n1	3.16 µM (active)	–
CC(=O)Nc1nc(NC(C)=O)c2[nH]c(CO)nc2n1	–	-14.4%

Test system: not listed separately
Test: NFAT Signaling Pathway (AID 444);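 note: carbachol stimulus at about its EC50 of 1 µM final; % is set by controls: 0 for no effect and ±100 for the full control effect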
Conditions: Jurkat NFAT-bla M1, carbachol, beta-lactamase ratio, 5 h; at 7.69 µM (top of the series) unless noted
Procedure, shortened: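 Read-out: CCF4 FRET ratio (460 nm/530 nm) after 1 h RT dye loading, used for %activity and AC50 from titration series. Cells: Jurkat NFAT-β-lactamase/M1 line, treated with compound plus 1 uM carbachol for 5 h, 37 °C.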

SMILES	activity change, negative = inhibition [%]
CCC(=O)OCN1C(=O)C=CC1=O	-27.8
CN(C)CCCN1c2ccccc2Sc2cnccc21	-14.8
Oc1ccc(Cn2c(-c3ccc(O)cc3)nc3ccccc32)cc1	20.6
O=C(O)CCc1c2ccc(=O)c(O)c-2oc2c(O)c(O)ccc12	17.3
N#[N+]c1ccc(Nc2ccccc2)cc1	-28.8
O=c1c[n+](CCCC[n+]2cc(=O)o[nH]2)[nH]o1	-11
O=c1c2ccccc2sc2c(CO)ccc(NCCN3CCCCC3)c12	27.4
c1ccc(NCCSc2nc3ccccc3s2)cc1	-14.1
Cc1cc(SCC(=O)c2ccc(Br)cc2)cc(C)[o+]1	27.1
c1ccc([C@H](c2cccc3c2ccc2ccccc23)[C@H](c2ccccc2)c2cccc3c2ccc2ccccc23)cc1	-0.573
O=C(O)[C@@H](O)[C@@H](O)[C@@H](O)[C@@H](O)c1nc2ccccc2s1	-1.53
CC(C)NC[C@@H](O)c1ccc(O)c2ncccc12	14
NCCSc1nc2ccccc2s1	7.28
O=C(O)c1ccccc1-c1ccccc1C(=O)Nc1ccc2c(c1)Cc1cc(F)ccc1-2	-16.2
N/C(=N\O)c1cn([C@@H]2O[C@@H](CO)[C@H](O)[C@@H]2O)c2ncnc(NO)c12	19.5
Cn1cnc([N+](=O)[O-])c1SCC(=O)O	3.51
ON(CCc1ccncc1)Cc1ccccc1	9.66
Cc1cccc(C)c1NC(=O)Nc1ccc(S(N)(=O)=O)cc1	11
COc1cc(C2SCCCCCCCCCCSC(c3ccc(O)c(OC)c3)SCCCCCCCCCCS2)ccc1O (stereo not given)	19.7
COc1cc(-c2[o+]c3cc(O)cc(O)c3cc2O)cc(O)c1O	20.3

SMILES	activity change, negative = inhibition [%]
CO[C@@H]1/C=C\O[C@]2(C)Oc3c(C)c(O)c4c(O)c(cc(O)c4c3C2=O)NC(=O)/C(C)=C\C=C/[C@H](C)[C@@H](O)[C@H](C)[C@H](O)[C@H](C)[C@H](OC(C)=O)[C@@H]1C	-26.6
C/C(C[n+]1ccccc1)=N\N=C(N)N	-14.3
C[N+](C)(C)c1ncnc2c1ncn2[C@@H]1CCCCO1	5.08
O=C(O)CSc1nc2ccccc2[nH]1	-2.37
Cc1nc2cnc(N3CCNCC3)nc2n(-c2ccccc2)c1=O	1.83
N[C@@](CCc1ccccc1)(C(=O)O)c1ccccc1	3.42
COCCn1c(=O)c(-c2ccccc2)nc2cnc(Nc3ccccc3)nc21	10.4
CC(=O)N[C@@H]1CONC1=O	5.02
O=C(O)CSc1ccn(Cc2ccccc2)c1	1.69
COc1ccccc1CCn1c(=O)c(-c2ccc(F)cc2)nc2cncnc21	-26.6
CC(C)(N)CO[C@H]1C[C@H]2CC[C@@]1(C)C2(C)C	3.38
CC(C)(C)c1ccc(NS(=O)(=O)c2ccc(N)cc2)cc1	-2.46
O=C(O)c1nnsc1-c1csnn1	4.42
COCCn1c(=O)c(-c2ccc(OC)cc2)nc2cnc(OC)nc21	8.31
NC(N)=NC(N)=Nc1ccc(S(N)(=O)=O)cc1	3.86
c1c[nH]c(CN2CCOCC2)n1	6.99
CC(C)CSC[C@@H]1O[C@H](n2cnc3c(N)nccc32)[C@H](O)[C@@H]1O	12.1
C[C@@]12CCC(=O)C=C1CC[C@H]1[C@@H]2[C@@H](O)C[C@]2(C)[C@@H]1CC[C@@]2(O)C(=O)CO	14
CCNc1ncc2nc(C)c(=O)n(Cc3cccc(OC)c3)c2n1	-2.59
CC(=O)Nc1nc(NC(C)=O)c2[nH]c(CO)nc2n1	1.8
